# Paper PMC4336329 (PLoS ONE, 2015)
# The campaign covered roughly 310,000 compounds. About 14,000 (4.5%) showed an effect of 50% or more. The effect is printed as a negative number. The sample holds strong results, similar compounds and a random draw of the others, so the mix is not that of the screen.
# Biological target: human ether-à-go-go-related gene (hERG) potassium channel (human, UniProt Q12809)
# Assay: primary screen, population patch clamp on CHO cells stably expressing hERG; higher = less effect of the substance
# 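Also: peak tail current of the secondary pulse compared with the same well before compound.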
# human ether-à-go-go-related gene (hERG) potassium channel, sequence (Q12809 whole entry, looked up): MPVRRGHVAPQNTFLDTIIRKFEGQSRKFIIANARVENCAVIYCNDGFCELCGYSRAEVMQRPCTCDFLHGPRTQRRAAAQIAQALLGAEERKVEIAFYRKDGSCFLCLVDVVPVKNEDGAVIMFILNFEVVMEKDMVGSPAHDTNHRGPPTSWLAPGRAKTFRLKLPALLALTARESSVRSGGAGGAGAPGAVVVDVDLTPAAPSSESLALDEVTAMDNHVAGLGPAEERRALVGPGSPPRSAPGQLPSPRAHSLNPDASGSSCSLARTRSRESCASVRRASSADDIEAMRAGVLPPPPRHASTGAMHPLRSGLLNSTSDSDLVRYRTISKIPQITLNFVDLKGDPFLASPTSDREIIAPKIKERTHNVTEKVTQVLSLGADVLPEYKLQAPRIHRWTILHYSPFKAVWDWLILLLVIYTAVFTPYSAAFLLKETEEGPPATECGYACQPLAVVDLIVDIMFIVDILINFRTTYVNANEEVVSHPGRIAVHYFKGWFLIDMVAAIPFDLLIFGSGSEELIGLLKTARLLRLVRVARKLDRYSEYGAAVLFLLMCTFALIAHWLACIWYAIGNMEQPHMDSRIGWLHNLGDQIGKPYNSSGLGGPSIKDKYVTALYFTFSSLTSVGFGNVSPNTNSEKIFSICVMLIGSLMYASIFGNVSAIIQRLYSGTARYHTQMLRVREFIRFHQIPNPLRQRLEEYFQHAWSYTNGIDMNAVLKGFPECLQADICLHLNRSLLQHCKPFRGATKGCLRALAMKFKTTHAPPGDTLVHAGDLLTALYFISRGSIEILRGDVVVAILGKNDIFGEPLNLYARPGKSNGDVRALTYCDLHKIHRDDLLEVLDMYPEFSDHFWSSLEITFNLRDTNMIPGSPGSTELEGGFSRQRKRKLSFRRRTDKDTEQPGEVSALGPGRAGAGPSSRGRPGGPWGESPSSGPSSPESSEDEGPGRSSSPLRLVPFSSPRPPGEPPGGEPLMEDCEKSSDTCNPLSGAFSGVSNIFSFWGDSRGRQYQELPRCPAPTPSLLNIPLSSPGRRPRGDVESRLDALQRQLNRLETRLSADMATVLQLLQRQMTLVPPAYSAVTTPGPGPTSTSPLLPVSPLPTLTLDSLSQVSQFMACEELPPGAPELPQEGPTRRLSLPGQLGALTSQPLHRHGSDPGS
row,Compound,"hERG current change (%, negative = inhibition) at 10uM"
1,CCCc1cc(=O)oc2c(C)c(OCC(=O)NCCN3CCOCC3)ccc12,-31.6%
2,CCOC(=O)c1[nH]c2ccc(OC)cc2c1NC(=O)CCN1CCC(C)CC1,-22.8%
3,CN(C)c1nc2c(N)ncnc2n1[C@H]1O[C@@H](CO)[C@H](O)[C@@H]1O,7.28%
4,CCOc1ccc(N(CC(=O)NCC2CCCO2)S(=O)(=O)c2ccc(C)cc2)cc1 (centres unmarked),-10.3%
5,CCOc1ccccc1C(c1c(O)nc(SC)[nH]c1=O)c1c(O)nc(SC)[nH]c1=O,5.67%
6,Cc1c(C)c2ccc(OCC(=O)NC3CCN(Cc4ccccc4)CC3)c(C)c2oc1=O,-42.7%
7,COc1ccc(-c2csc(NC(=O)c3cccc(N4C(=O)CCC4=O)c3)n2)cc1OC,-1.68%
8,CC1CCC(C(C)C)C(OCC(O)CN2CCOCC2)C1.Cl (centres unmarked),-0.613%
9,CCOc1ccc(N(CC(=O)Nc2ccccc2C(=O)NC(C)CC)S(C)(=O)=O)cc1 (centres unmarked),-13.3%
10,c1ccc(CNc2ncnc3sccc23)cc1,9.9%
11,CC#CC(=O)N1CCC(CO)(CCc2ccccc2)CC1,1.33%
12,Cc1cccnc1NC(=O)CNC(=O)C12CC3CC(CC(Cl)(C3)C1)C2,13%
13,O=C(OCC(=O)N1CCN(C(=O)c2ccco2)CC1)c1ccccc1C(=O)c1ccc(Cl)cc1,-64.8%
14,Cc1c(NS(=O)(=O)c2ccc(C(=O)NCc3ccc(F)cc3)cc2)c(=O)n(-c2ccccc2)n1C,-15%
15,N#Cc1c(C(F)(F)F)cc(-c2ccccc2)nc1SCC(=O)N1CCOCC1,-8.28%
16,CCN(CC)CCCC(C)NC(=O)c1cccc(S(=O)(=O)N2CCc3ccccc32)c1.Cl (centres unmarked),-58.5%
17,C/C(=N\NC(=O)CN(c1ccc(C)cc1)S(C)(=O)=O)c1cccs1,-8.31%
18,Cc1ccc(OCCCNC2CCCC2)cc1,-0.454%
19,N=c1c(C(=O)NCc2ccccc2)cc2c(=O)n3ccccc3nc2n1CCCN1CCOCC1,-78.6%
20,O=C(c1c(F)cccc1F)N1CCC(n2nnc3cc(C(F)(F)F)ccc32)CC1,-21.4%
21,CC(C)(C)NC(=O)C(c1ccccn1)N(C(=O)C1CSC(=O)C1)c1ccc(F)cc1 (centres unmarked),6.26%
22,CCN(CC)CCNCC(O)(c1ccc(Cl)cc1)c1ccc(Cl)cc1,-82.4%
23,O=C(c1cc2ccccc2s1)N1CCN(c2ccccn2)CC1,-11.5%
